# The whole screen tested about 2,100 compounds, of which about 770 (37%) were called active.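 The calls were made as follows: active = by-eye trace score of 1 for enhancers or -1 for inhibitors, so actives lie on both sides (some results past the limit were not filed as active); inactive = score 0, or 3 fluorescent, or 4 baseline rise.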 The list shows a part of the results.
# Target: G protein-activated inward rectifier potassium channel 2 (Homo sapiens) + G protein-activated inward rectifier potassium channel 1 (Homo sapiens) (UniProt P48051+P48549)
# Assay: GIRK1/2 thallium flux modulators, retest, confirmation, cell-based, HEK293 rmGlu8/hGIRK1/2, FluoZin-2 (AID 623911)
# Conditions: HEK293 rmGlu8/hGIRK1/2, thallium flux FluoZin-2; actives lie on both sides; glutamate co-added at its EC20 level
# Sequence of G protein-activated inward rectifier potassium channel 2 (Homo sapiens) + G protein-activated inward rectifier potassium channel 1 (Homo sapiens) (P48051 whole entry, looked up): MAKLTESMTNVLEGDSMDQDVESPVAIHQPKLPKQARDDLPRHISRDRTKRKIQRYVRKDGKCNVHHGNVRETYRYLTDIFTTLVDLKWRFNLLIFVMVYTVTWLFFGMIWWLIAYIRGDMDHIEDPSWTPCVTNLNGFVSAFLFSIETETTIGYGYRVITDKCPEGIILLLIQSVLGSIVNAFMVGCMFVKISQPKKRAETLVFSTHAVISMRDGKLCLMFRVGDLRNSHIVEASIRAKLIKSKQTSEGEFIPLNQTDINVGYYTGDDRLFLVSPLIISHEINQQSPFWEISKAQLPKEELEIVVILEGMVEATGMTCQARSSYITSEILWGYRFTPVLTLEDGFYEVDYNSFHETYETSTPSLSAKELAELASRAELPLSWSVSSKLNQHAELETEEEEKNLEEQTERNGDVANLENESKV
# Sequence of G protein-activated inward rectifier potassium channel 2 (Homo sapiens) + G protein-activated inward rectifier potassium channel 1 (Homo sapiens) (P48549 whole entry, looked up): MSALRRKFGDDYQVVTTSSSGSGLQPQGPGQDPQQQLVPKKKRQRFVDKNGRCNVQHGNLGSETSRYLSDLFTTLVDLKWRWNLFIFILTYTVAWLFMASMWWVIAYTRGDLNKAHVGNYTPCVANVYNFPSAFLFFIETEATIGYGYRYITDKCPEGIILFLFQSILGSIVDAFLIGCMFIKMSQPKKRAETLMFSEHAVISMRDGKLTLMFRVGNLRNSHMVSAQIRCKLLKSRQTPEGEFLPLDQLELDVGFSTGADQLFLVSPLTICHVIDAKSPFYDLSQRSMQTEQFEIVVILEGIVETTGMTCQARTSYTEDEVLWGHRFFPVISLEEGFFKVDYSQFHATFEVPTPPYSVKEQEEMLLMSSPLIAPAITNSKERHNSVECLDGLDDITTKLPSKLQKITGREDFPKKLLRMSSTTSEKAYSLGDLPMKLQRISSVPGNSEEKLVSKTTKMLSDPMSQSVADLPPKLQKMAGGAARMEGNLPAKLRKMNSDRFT
row,SMILES,manual score
1,O=C(NC(=S)Nc1nc2c(s1)CCCC2)c1ccccc1,0 (inactive)
2,CN=C1c2c(-c3ccccc3)c3cc(OC)ccc3n2CCN1C,-1 (active)
3,COC(=O)c1c(NC(=S)NC(=O)c2ccco2)sc2c1CCCC2,0 (inactive)
4,CCOC(=O)c1c(-c2ccccc2)csc1NC(=S)NC,1 (active)
5,CCn1c(SCC(=O)c2cc(C)n(CC3CCCO3)c2C)nc2ccccc21 (configuration not stated),-1 (active)
6,N#CC1(Cc2ccc([N+](=O)[O-])cc2)c2ccccc2C=CN1C(=O)c1ccccc1 (configuration not stated),0 (inactive)
7,O=c1c2ccccc2[nH]c(=S)n1CCCN1CCN(C2CCCCC2)CC1,-1 (active)
8,COc1cc(NC(=O)C(=O)NNC(=O)C2CCCCC2)c(OC)cc1Cl,1 (active)
9,Cc1ccc(-c2cc(-c3ccccc3)[nH]c(=S)c2C#N)cc1,1 (active)
10,CCCCN(CCCC)C(=S)NC(=O)C(C)(C)C,1 (active)
11,CCCCCCc1cc2cc(C(=O)NC)c(=N)oc2cc1O,3 (inactive)
12,CC(=O)/C(=N\Nc1ccc(Cl)cc1Cl)Sc1cccc2cccnc12,0 (inactive)
13,CCN1CCN(c2ccc(NC(=O)CCc3c(C)nc4c(-c5ccccc5)c(C)nn4c3C)cc2)CC1,0 (inactive)
14,Cc1c(C(=O)O)sc2nc3n(c(=O)c12)CCC(C)CC3 (configuration not stated),0 (inactive)
15,CC1CCCCN1CCCn1c(=S)[nH]c2ccccc2c1=O (configuration not stated),0 (inactive)
16,O=C(Nc1nnc(-c2ccc(Cl)cc2)o1)c1ccc(N2C(=O)CCC2=O)cc1,0 (inactive)
17,COc1ccccc1/C=C/C(=O)NC(=S)N(C)C1CCCCC1,1 (active)
18,CC1CN(S(=O)(=O)c2ccc(C(=O)Nc3nnc(-c4ccc5c(c4)CCCC5)o3)cc2)CC(C)O1 (configuration not stated),0 (inactive)
19,CCOC(=O)c1cc(-c2ccc(Cl)cc2)nc2c1c(C)nn2CCC#N,0 (inactive)
20,O=C(O)CN=C(NS(=O)(=O)c1ccccc1)c1ccccc1,0 (inactive)
21,CCOC(=O)c1cccc(NC(=O)CSc2nnc(C3CCCCC3)n2C)c1,0 (inactive)
22,C=CCNC(=S)NNC(=O)COc1ccc(Cl)cc1Cl,0 (inactive)

row,SMILES,manual score
1,Cc1cccc(C)c1NC(=S)NC(=O)CCc1ccccc1,0 (inactive)
2,COc1cc(OC)cc(C(=O)Nc2nc(-c3ccccc3)c(-c3ccccc3)o2)c1,0 (inactive)
3,O=c1c(-c2ccc(Cl)cc2)[n+]([O-])c2ccccc2n1O,2 (inactive)
4,O=S(=O)(Nc1cc(Sc2cccc3cccnc23)c(O)c2ccccc12)c1ccc(F)cc1,0 (inactive)
5,CC(C)NC(=S)N/N=C/c1cc(Br)ccc1O,0 (inactive)
6,O=C(NC(=S)Nc1ccc2oc(-c3cccnc3)nc2c1)c1cccc(Cl)c1,0 (inactive)
7,FC(F)(F)c1cccc(NC(=S)NCc2ccccc2)c1,1 (active)
8,Fc1cccc(/C=N/NC(=S)Nc2ccccc2Cl)c1,0.5 (inactive)
9,COc1ccc(S(=O)(=O)NCCCCCC(=O)NCCCN2CCOCC2)cc1,0 (inactive)
10,CCN(CC)C(=O)COc1ccc2oc(C)c(C(=O)OC)c2c1,0 (inactive)
11,Cc1cccc(OCCn2c(=S)[nH]c3ccccc32)c1,0 (inactive)
12,O=C(NC(=S)Nc1nc2c(ccc3ccccc32)s1)c1cccs1,0.5 (inactive)
13,CCOC(=O)c1[nH]c(C)c(C(=O)NC2CCCCC2)c1C,0 (inactive)
14,Cc1cc(C)c2nc(SCC(=O)NCCC3=CCCCC3)cc(C)c2c1,1 (active)
15,Cc1ccccc1OCC(=O)N/N=C/c1cccn1C,1 (active)
16,CN=C1SC(C(=O)O)CC(=O)N1C (configuration not stated),0 (inactive)
17,O=C(c1cc2nc(-c3ccccc3)cc(-c3ccccc3)n2n1)N1CCN(C(=O)c2ccco2)CC1,0 (inactive)
18,CCOc1ccccc1Cn1c(=O)oc2ccc(C)cc21,-1 (active)
19,CC1(C)CC(c2nc(-c3ccc(Br)cc3)cs2)CCS1 (configuration not stated),0 (inactive)
20,CCCCN(CCCC)c1ccc(C(=O)c2ccccc2C(=O)O)c(O)c1,0 (inactive)
21,Clc1ccc2c(c1)C(N1CCNCC1)Cc1ccccc1S2 (configuration not stated),-1 (active)
22,O=C(NC(=S)Nn1cnc2c(cnn2-c2ccccc2)c1=O)c1ccc(Oc2ccccc2)cc1,0 (inactive)

row,SMILES,manual score
1,c1ccc2c(N3CCCCCC3)nc(-c3ccncc3)nc2c1,-1 (active)
2,COc1ccc(S(=O)(=O)N(CC(=O)N2CCN(c3ccccc3)CC2)c2ccccc2)cc1,0 (inactive)
3,COc1ccc(C(=O)NC(=S)N(Cc2ccccc2)Cc2ccccc2)cc1,1 (active)
4,CC(C)c1cc(C(F)(F)F)n2nc(C(=O)Nc3ccc4c(c3)OCO4)cc2n1,0 (inactive)
5,Cc1cccc(C(=O)NC(=S)NNC(=O)c2ccc(Cl)cc2)c1,1 (active)
6,Nc1c(-c2ccccc2)cnn1-c1ccc(C(=O)O)cc1,0 (inactive)
7,CC(C)n1c(O)c(N=Nc2ccccn2)c2ccccc21,0 (inactive)
8,Cc1cccc(N2C(=O)CS/C2=N\NC(=O)c2ccc(Cl)cc2)c1C,1 (active)
9,CCN(c1ccccc1)S(=O)(=O)c1ccc(NC(=S)NC(=O)c2ccc(Br)o2)cc1,1 (active)
10,CC1(C)Cc2ccccc2-c2nnc(SCC(=O)Nc3nc4ccccc4s3)n21,0 (inactive)
11,Cc1ccccc1OCC(=O)Nc1ccccc1N1CCOCC1,-1 (active)
12,O=C(NC(=S)N1CCCCC1)C12CC3CC(CC(C3)C1)C2,0.5 (inactive)
13,CCCn1nc2cc(C(=O)NCCc3ccc(C)cc3)ccc2c1OCC,0 (inactive)
14,CCOC(=O)c1cc(NC(=O)SCC(=O)O)c(C)nc1C,0 (inactive)
15,CC(C)n1c(-c2ccc(C(C)(C)C)cc2)n[nH]c1=S,0 (inactive)
16,CCC1Oc2ccc(C)cc2N(CC(=O)N(Cc2ccc(C)o2)C2CCCC2)C1=O (configuration not stated),-1 (active)
17,CC(C)C1Cc2c(sc3[nH]c(=S)n(Cc4ccccc4)c(=O)c23)CO1 (configuration not stated),1 (active)
18,CC(C)(C)c1ccc(CN2C3=NCCCN3c3ccccc32)cc1,-1 (active)
19,COc1ccc(Cn2nnnc2C(c2ccc(F)cc2)N2CCN(C3CCCC3)CC2)cc1 (configuration not stated),-1 (active)
20,Cc1cccc(C(=O)NC(=S)NNC(=O)c2cccs2)c1,1 (active)
21,CCc1cc(C(N)=O)c(NC(=O)c2ccc(OC)cc2)s1,0 (inactive)
22,O=C(NC(=S)Nc1ccccc1N1CCCCC1)c1ccco1,0 (inactive)

row,SMILES,manual score
1,CCN(CC)c1ccc2cc(-c3nnc(-c4ccccc4)o3)c(=O)oc2c1,3 (inactive)
2,Clc1ccc2[nH]c3c(NCC4CCCO4)ncnc3c2c1 (configuration not stated),0 (inactive)
3,CCCSc1nnc(Nc2ccccc2C)s1,1 (active)
4,O=C(CCn1c(=O)oc2ccccc21)N1CCN(c2ccccc2Cl)CC1,-1 (active)
5,CC(NC(=O)c1ccccc1NC(=O)CSc1nnnn1C)c1ccccc1 (configuration not stated),0 (inactive)
6,CCOC(=O)c1c(C)[nH]c(=S)c(C#N)c1-c1ccc(Cl)cc1,0 (inactive)
7,S=c1[nH]nc(-c2ccccn2)n1/N=C/c1ccc(Br)s1,1 (active)
8,CN(C)Cc1c(O)c(Cl)cc2c3c(c(=O)oc12)CCCC3,0 (inactive)
9,FC(F)(F)c1cccc(NC(=S)NC2CCCC2)c1,1 (active)
10,CNC(=S)N/N=C1\C(=O)c2cccc3cccc1c23,1 (active)
11,O=S(=O)(Nc1ccccc1N1CCCCC1)c1ccc(Cl)s1,0 (inactive)
12,c1cc2c(cc1C1=Nn3c(nnc3C3CCCCC3)SC1)OCO2,0 (inactive)
13,O=C(CNC(=S)NC(=O)c1cccs1)c1ccccc1,1 (active)
14,O=C(NC(=S)NNC(=O)c1cccs1)c1ccc(Br)o1,1 (active)
15,N#Cc1c(N)nc(SCc2ccccc2)c(C#N)c1-c1ccco1,0 (inactive)
16,C/C(=N\NC(=S)NCCc1ccccc1)c1ccc(C)cc1,0 (inactive)
17,CC1CCCN(S(=O)(=O)c2ccc(C(=O)Nc3nnc(-c4ccccc4Cl)o3)cc2)C1 (configuration not stated),1 (active)
18,COc1ccccc1C(=O)N1c2ccccc2Sc2ccccc21,-1 (active)
19,COCc1nnc(NC(=O)C(C)C)s1,0 (inactive)
20,CCn1c(=NC(=O)CSC(C)=O)sc2ccccc21,0 (inactive)
21,CC1CCN(c2ccc(/C=N/n3nnnc3N)cc2[N+](=O)[O-])CC1,0 (inactive)
22,O=C(NCCN1CCN(C(=O)Nc2ccccc2)CC1)Nc1ccccc1,0 (inactive)

row,SMILES,manual score
1,CCN(C(=O)c1cc(Cl)ccc1OC)C1CCCCC1,-0.5 (inactive)
2,CN(C)S(=O)(=O)c1cccc(NC(=S)Nc2cc(Cl)cc(Cl)c2)c1,1 (active)
3,COc1ccc(/C=C/C(=O)N2CCN(S(=O)(=O)/C=C/c3ccccc3)CC2)cc1OC,0 (inactive)
4,Cn1c(-c2sc3ccccc3c2Cl)n[nH]c1=S,0 (inactive)
5,O=C(CN1CCOCC1)Nc1ccc(C2CCCCC2)cc1,1 (active)
6,CCc1cccc(NC(=O)CSC2=NS(=O)(=O)c3ccccc32)c1,1 (active)
7,CC1CCCCC1n1c(=S)[nH]c2ccccc2c1=O (configuration not stated),1 (active)
8,O=C(C1CCCN1S(=O)(=O)c1cccc2cccnc12)N1CCn2c1nc1ccccc12 (configuration not stated),0 (inactive)
9,CC(C)(C)c1ccc(-c2n[nH]c(=S)n2C2CCCC2)cc1,0 (inactive)
10,CC1(C)NC(=O)NC2(C)NC(=O)NC(C)(C)C12 (configuration not stated),0 (inactive)
11,COc1ccc(-n2cc(-c3ccccc3)[nH]c2=S)cc1,0 (inactive)
12,COc1ccc(C(C)n2c(C)c3c(C)nnc(C)c3c2C)cc1 (configuration not stated),-1 (active)
13,Cc1ncoc1C(=O)Nc1ccc(Oc2ccccc2)cc1,0.5 (inactive)
14,Cc1ccc(/C=N\NC(=O)c2cc([N+](=O)[O-])cc([N+](=O)[O-])c2)o1,0 (inactive)
15,CO/N=C(\Cn1ncc(N2CCCC2)c(Cl)c1=O)c1ccc(Cl)cc1,-1 (active)
16,CC(C)OC(=O)CC12CN3CN(C1)CC(CC(=O)OC(C)C)(C3)C2=O,0 (inactive)
17,CC1CCCC(NC(=S)NC(=O)c2cncc(Br)c2)C1C (configuration not stated),1 (active)
18,C=CCNC(=O)NC(=S)c1ccccc1,0 (inactive)
19,C/C(=N/NC(=O)c1cc(Cl)ccc1O)C12CC3CC(CC(C3)C1)C2,0 (inactive)
